# Assay results published in article PMC12820563, “FoxP3 forms a head-to-head dimer in vivo and stabilizes its multimerization on adjacent microsatellites”.
# Over roughly 16,000 sequences, “rpm ratio (pull-down/input)” has its median near 0.5; the highest 2% begin near 5.5. The full list was thinned out, with the highest values kept by preference.
# Molecular target: T1, MBP-FoxP3dN (Mus musculus, UniProt Q99JB6 188-423)
# T1 sequence: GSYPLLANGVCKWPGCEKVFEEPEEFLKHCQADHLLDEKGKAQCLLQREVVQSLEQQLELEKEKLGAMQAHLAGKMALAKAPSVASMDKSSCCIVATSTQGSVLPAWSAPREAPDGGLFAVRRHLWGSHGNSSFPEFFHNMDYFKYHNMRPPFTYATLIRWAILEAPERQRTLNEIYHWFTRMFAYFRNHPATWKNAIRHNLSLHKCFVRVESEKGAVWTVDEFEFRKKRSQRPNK
# Assay: PD-seq (MBP pull-down with sequencing); 20 mM Tris-HCl pH 7.5, 100 mM NaCl, 1.5 mM MgCl2, 0.4 uM protein, 0.1 uM dsDNA library, 30 min, room temperature, amylose pull-down; high values mean tight binding
# Details: protein: recombinant; tags: His6-MBP; chain copies: 2; dsDNA, one strand shown
# Summary of the method: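 The N-terminus-lacking fragment of mouse FoxP3 or FoxP1 carried a His6-MBP tag and was expressed in E. coli. At 0.4 µM it was incubated with 0.1 µM Klenow-filled degenerate double-stranded DNA library for 30 min at room temperature in Tris pH 7.5 buffer with NaCl and MgCl2, and complexes were caught on amylose resin, washed three times, released with proteinase K, PCR-barcoded and Illumina-sequenced. Binding is reads-per-million enrichment of pull-down over input with replicates pooled.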
row,Sequence,binding signal
1,GATGATTGTTCTCCCAGCTGATGAATTCGTGCAATCGAGTAAACAAATTTTCCTAATCTTTCTGTTCAAGCGCCATCTAC,3.15 RPM ratio (pull-down/input)
2,GATGATTGTTCTCCCAGCTGATGAATTAATCTTGTCGAGTAAACAAATTTTCCTAATCTTTCTGTTCAAGCGCCATCTAC,0.322 RPM ratio (pull-down/input)
3,GATGATTGTTCTCCCAGCTGATGAATTATACTTGTCGAGTAAACAAATTTTCCTAATCTTTCTGTTCAAGCGCCATCTAC,1.05 RPM ratio (pull-down/input)
4,GATGATTGTTCTCCCAGCTGATGAATTGATCTAATCGAGTAAACAAATTTTCCTAATCTTTCTGTTCAAGCGCCATCTAC,0.356 RPM ratio (pull-down/input)
5,GATGATTGTTCTCCCAGCTGATGAATTCCTTTTATCGAGTAAACAAATTTTCCTAATCTTTCTGTTCAAGCGCCATCTAC,0.345 RPM ratio (pull-down/input)
6,GATGATTGTTCTCCCAGCTGATGAATTAGTTCTTTCGAGTAAACAAATTTTCCTAATCTTTCTGTTCAAGCGCCATCTAC,0.409 RPM ratio (pull-down/input)
7,GATGATTGTTCTCCCAGCTGATGAATTGTTTATGTCGAGTAAACAAATTTTCCTAATCTTTCTGTTCAAGCGCCATCTAC,7 RPM ratio (pull-down/input)
8,GATGATTGTTCTCCCAGCTGATGAATTCACTGCTTCGAGTAAACAAATTTTCCTAATCTTTCTGTTCAAGCGCCATCTAC,0.345 RPM ratio (pull-down/input)
9,GATGATTGTTCTCCCAGCTGATGAATTGATTTATTCGAGTAAACAAATTTTCCTAATCTTTCTGTTCAAGCGCCATCTAC,2.58 RPM ratio (pull-down/input)
10,GATGATTGTTCTCCCAGCTGATGAATTTCGCAATTCGAGTAAACAAATTTTCCTAATCTTTCTGTTCAAGCGCCATCTAC,4.55 RPM ratio (pull-down/input)
11,GATGATTGTTCTCCCAGCTGATGAATTGTGTGTTTCGAGTAAACAAATTTTCCTAATCTTTCTGTTCAAGCGCCATCTAC,4.97 RPM ratio (pull-down/input)
12,GATGATTGTTCTCCCAGCTGATGAATTAGTGCATTCGAGTAAACAAATTTTCCTAATCTTTCTGTTCAAGCGCCATCTAC,7.28 RPM ratio (pull-down/input)
13,GATGATTGTTCTCCCAGCTGATGAATTGGTTTGGTCGAGTAAACAAATTTTCCTAATCTTTCTGTTCAAGCGCCATCTAC,3.6 RPM ratio (pull-down/input)
14,GATGATTGTTCTCCCAGCTGATGAATTCTCCGCCTCGAGTAAACAAATTTTCCTAATCTTTCTGTTCAAGCGCCATCTAC,0.428 RPM ratio (pull-down/input)
15,GATGATTGTTCTCCCAGCTGATGAATTTCCGTGCTCGAGTAAACAAATTTTCCTAATCTTTCTGTTCAAGCGCCATCTAC,0.332 RPM ratio (pull-down/input)
16,GATGATTGTTCTCCCAGCTGATGAATTTCGCCTTTCGAGTAAACAAATTTTCCTAATCTTTCTGTTCAAGCGCCATCTAC,5.39 RPM ratio (pull-down/input)

row,Sequence,binding signal
1,GATGATTGTTCTCCCAGCTGATGAATTGTTTTGCTCGAGTAAACAAATTTTCCTAATCTTTCTGTTCAAGCGCCATCTAC,3.65 RPM ratio (pull-down/input)
2,GATGATTGTTCTCCCAGCTGATGAATTTTGTGCCTCGAGTAAACAAATTTTCCTAATCTTTCTGTTCAAGCGCCATCTAC,1.84 RPM ratio (pull-down/input)
3,GATGATTGTTCTCCCAGCTGATGAATTTTATTATTCGAGTAAACAAATTTTCCTAATCTTTCTGTTCAAGCGCCATCTAC,5.53 RPM ratio (pull-down/input)
4,GATGATTGTTCTCCCAGCTGATGAATTCCCTCATTCGAGTAAACAAATTTTCCTAATCTTTCTGTTCAAGCGCCATCTAC,0.325 RPM ratio (pull-down/input)
5,GATGATTGTTCTCCCAGCTGATGAATTATATGCGTCGAGTAAACAAATTTTCCTAATCTTTCTGTTCAAGCGCCATCTAC,1.07 RPM ratio (pull-down/input)
6,GATGATTGTTCTCCCAGCTGATGAATTAGGTGGCTCGAGTAAACAAATTTTCCTAATCTTTCTGTTCAAGCGCCATCTAC,0.625 RPM ratio (pull-down/input)
7,GATGATTGTTCTCCCAGCTGATGAATTTGTCTTCTCGAGTAAACAAATTTTCCTAATCTTTCTGTTCAAGCGCCATCTAC,4.22 RPM ratio (pull-down/input)
8,GATGATTGTTCTCCCAGCTGATGAATTTGTTAGGTCGAGTAAACAAATTTTCCTAATCTTTCTGTTCAAGCGCCATCTAC,5.73 RPM ratio (pull-down/input)
9,GATGATTGTTCTCCCAGCTGATGAATTGTAGGCGTCGAGTAAACAAATTTTCCTAATCTTTCTGTTCAAGCGCCATCTAC,0.778 RPM ratio (pull-down/input)
10,GATGATTGTTCTCCCAGCTGATGAATTTGTTATGTCGAGTAAACAAATTTTCCTAATCTTTCTGTTCAAGCGCCATCTAC,6.84 RPM ratio (pull-down/input)
11,GATGATTGTTCTCCCAGCTGATGAATTGCTTTCATCGAGTAAACAAATTTTCCTAATCTTTCTGTTCAAGCGCCATCTAC,1.04 RPM ratio (pull-down/input)
12,GATGATTGTTCTCCCAGCTGATGAATTGTGCCGATCGAGTAAACAAATTTTCCTAATCTTTCTGTTCAAGCGCCATCTAC,1.02 RPM ratio (pull-down/input)
13,GATGATTGTTCTCCCAGCTGATGAATTCCGTCAATCGAGTAAACAAATTTTCCTAATCTTTCTGTTCAAGCGCCATCTAC,0.393 RPM ratio (pull-down/input)
14,GATGATTGTTCTCCCAGCTGATGAATTCTATAGTTCGAGTAAACAAATTTTCCTAATCTTTCTGTTCAAGCGCCATCTAC,0.74 RPM ratio (pull-down/input)
15,GATGATTGTTCTCCCAGCTGATGAATTTGGGCATTCGAGTAAACAAATTTTCCTAATCTTTCTGTTCAAGCGCCATCTAC,4.79 RPM ratio (pull-down/input)
16,GATGATTGTTCTCCCAGCTGATGAATTGTGGCGTTCGAGTAAACAAATTTTCCTAATCTTTCTGTTCAAGCGCCATCTAC,2.54 RPM ratio (pull-down/input)
